Measured values published in PubChem BioAssay (EPA / NIEHS).
Values joined by “and” are separate entries in the source; they are usually repeats but may differ in a detail not shown here. Identical values can stand only once. Results filed as inconclusive are left out. More than one record can exist for a structure, and the calls need not agree. Active and inactive are the calls of the source. How the source made its calls, unless noted: active means hit-call score of the fitted dose curve at least 0.9, where 1 is the maximum; inconclusive means response in the unintended direction; inactive means score below 0.9.

Legend:
[1] = read-out: UDP glucuronosyltransferase (UGT1A1), UGT1A1 (gene 54658); assay: LTEA_HepaRG_UGT1A1: Life Technologies and Expression Analysis (LTEA) Assay for UDP glucuronosyltransferase (UGT1A1) using HepaRG (AID 2283538; active means hit-call score of the fitted dose curve at least 0.9, where 1 is the maximum; inactive means score below 0.9); settings: mRNA level, 48 h; actives raise or lower the signal
Summary of the method: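 Human liver HepaRG cultures receive test chemical for 48 h, up to 100 uM in 0.5% DMSO, with phenobarbital induction controls. UGT1A1 mRNA is measured by qRT-PCR and normalized to ACTB, GAPDH and POLR2A.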

[2] = read-out: X-box binding protein 1 (XBP1), XBP1 (gene 7494); assay: LTEA_HepaRG_XBP1: Life Technologies and Expression Analysis (LTEA) Assay for X-box binding protein 1 (XBP1) using HepaRG (AID 2283540; active means hit-call score of the fitted dose curve at least 0.9, where 1 is the maximum; inactive means score below 0.9); settings: mRNA level, 48 h; actives raise or lower the signal
Summary of the method: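 Human HepaRG monolayers receive test chemical for 48 h across an eight-point half-log series starting at 100 uM. XBP1 mRNA gain or loss is scored against DMSO by qRT-PCR.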

[3] = LTEA_HepaRG_LDH_cytotoxicity: Cytotoxicity Assessment in the Life Technologies and Expression Analysis (LTEA) Assay (AID 2283563);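 on AC50: LDH activity released into spent culture medium as a marker of cell death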
Summary of the method: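 Human HepaRG hepatic cells are treated with test chemicals for 48 h at up to 100 uM in 0.5% DMSO. Cytotoxicity is scored from medium LDH against the vehicle control.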

[4] = ATG_XTT_Cytotoxicity: Cytotoxicity Assessment in the Attagene TRANS-FACTORIAL HepG2 Assay (AID 2283584);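 on AC50: XTT signal for cell number as viability in transfected HepG2 cells; cells exposed to compound for 24 h before reading; active means loss of viability signal versus DMSO baseline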
Summary of the method: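 Transfect HepG2 with GAL4-UAS reporter units, dose compound, incubate 24 h, then measure viable cell number by XTT. Fit concentration response against DMSO baseline.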

[5] = TOX21_p53_BLA_p2_viability: Viability Assessment in the Tox21 HCT-116 p53 Agonism Beta-lactamase Assay, Phase 2 (AID 2283591);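 further: actives lower the ATP signal meaning cytotoxicity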
Summary of the method: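 HCT116 p53-bla cells, 4000/well, dosed after 5 h plating (217-fold dilution of DMSO stocks) and incubated 16 h at 37C. Viability taken as cellular ATP by CellTiter-Glo luminescence after 30 min RT; signal loss marks cytotoxicity.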

[6] = molecular target: Cellular tumor antigen p53 (Homo sapiens) (UniProt P04637); assay: TOX21_p53_BLA_p2_ratio: Tox21 HCT-116 p53 Agonism Beta-lactamase Assay, Ratio, Phase 2 (AID 2283592)
Sequence of Cellular tumor antigen p53 (Homo sapiens) (P04637 whole entry, looked up): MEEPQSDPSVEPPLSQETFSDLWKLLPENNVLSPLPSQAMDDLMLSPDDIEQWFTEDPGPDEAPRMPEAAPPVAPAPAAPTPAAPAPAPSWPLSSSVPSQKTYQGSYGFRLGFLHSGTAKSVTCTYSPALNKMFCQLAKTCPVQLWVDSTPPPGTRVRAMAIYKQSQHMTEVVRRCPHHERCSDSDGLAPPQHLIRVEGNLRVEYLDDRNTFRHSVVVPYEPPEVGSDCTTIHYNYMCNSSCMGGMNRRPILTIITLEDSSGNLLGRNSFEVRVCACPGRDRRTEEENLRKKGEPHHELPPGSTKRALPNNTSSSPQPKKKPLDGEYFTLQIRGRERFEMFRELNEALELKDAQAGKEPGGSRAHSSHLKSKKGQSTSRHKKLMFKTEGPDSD
Summary of the method: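 An inducible beta-lactamase reporter in HCT116 cells signals p53 pathway activation. After 16 h chemical exposure at 37C, cells load CCF4-AM substrate for 2 h at room temperature; activity is the cleaved/uncleaved emission ratio relative to DMSO.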

[7] = TOX21_p53_BLA_p3_viability: Viability Assessment in the Tox21 HCT-116 p53 Agonism Beta-lactamase Assay, Phase 3 (AID 2283593);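 further: cells exposed to compound for 16 h before reading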
Summary of the method: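 HCT116 cells, 4000/well, dosed 5 h after plating by pin transfer (217-fold dilution from DMSO stock) and incubated 16 h at 37C, 5% CO2. Viability read as ATP luminescence with CellTiter-Glo after 30 min at room temperature.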

[8] = molecular target: Cellular tumor antigen p53 (Homo sapiens) (UniProt P04637); assay: TOX21_p53_BLA_p3_ratio: Tox21 HCT-116 p53 Agonism Beta-lactamase Assay, Ratio, Phase 3 (AID 2283596)
Summary of the method: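 HCT116 p53-bla cells (4000/well) given compound in DMSO (217-fold dilution) after 5 h, incubated 16 h at 37C. CCF4-AM substrate 2 h at room temperature; 460/530 nm emission ratio, gain fitted against DMSO.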

[9] = TOX21_p53_BLA_p4_viability: Viability Assessment in the Tox21 HCT-116 p53 Agonism Beta-lactamase Assay, Phase 4 (AID 2283597);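 further: hits lower the luminescence signal meaning cytotoxicity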
Summary of the method: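 Compound exposure of HCT116 cells lasts 16 h at 37C, 5% CO2, with DMSO stocks diluted 217-fold. Cellular ATP is then quantified by CellTiter-Glo luminescence after 30 min at room temperature.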

[10] = molecular target: Cellular tumor antigen p53 (Homo sapiens) (UniProt P04637); assay: TOX21_p53_BLA_p5_ratio: Tox21 HCT-116 p53 Agonism Beta-lactamase Assay, Ratio, Phase 5 (AID 2283599)
Summary of the method: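 HCT-116 p53-bla cells (4000/well) plated 5 h, dosed with compound (217-fold DMSO dilution) for 16 h at 37 C; CCF4-AM substrate 2 h at room temperature. Activity is the 460/530 nm emission ratio (405 nm excitation), fitted in gain-of-signal direction versus DMSO.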

[11] = TOX21_p53_BLA_p5_viability: Viability Assessment in the Tox21 HCT-116 p53 Agonism Beta-lactamase Assay, Phase 5 (AID 2283600)
Summary of the method: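 Counter-readout for cytotoxicity: ATP-dependent luminescence from CellTiter-Glo, read in the beta-lactamase wells after 30 min at RT, following a 16 h compound exposure at 37C.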

[12] = molecular target: Cellular tumor antigen p53 (Homo sapiens) (UniProt P04637); assay: TOX21_p53_BLA_p4_ratio: Tox21 HCT-116 p53 Agonism Beta-lactamase Assay, Ratio, Phase 4 (AID 2283601)
Summary of the method: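 HCT-116 p53 beta-lactamase reporter cells (4000/well) preincubated 5 h, then compound (217-fold dilution of DMSO stock) for 16 h at 37C. CCF4-AM substrate added 2 h at room temperature; 460/530 nm emission ratio fitted upward versus DMSO.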

[13] = Tanguay_ZF_120hpf_YSE_legacy: (Legacy) Oregon State University Tanguay Lab 120 Hour Post-fertilization zebrafish Assay for Yolk Sac Edema (AID 2283634);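 on AC50: actives raise the incidence of yolk sac edema above the DMSO baseline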
Summary of the method: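 Readout: presence or absence of yolk sac edema at 120 hpf, fitted upward against DMSO controls. Exposure ran statically from 6 hpf in dechorionated embryos kept at 28C.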

[14] = Tanguay_ZF_120hpf_AXIS_legacy: (Legacy) Oregon State University Tanguay Lab 120 Hour Post-fertilization zebrafish Assay for Body Axis Malformation (AID 2283635);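 on AC50: potency for an increased fraction of larvae scored with body axis malformation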
Summary of the method: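 Static 6–120 hpf chemical exposure of dechorionated wild-type 5D zebrafish, one per well at 28C; morphology endpoint scored binary at 120 hpf relative to DMSO control.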

[15] = Tanguay_ZF_120hpf_EYE_legacy: (Legacy) Oregon State University Tanguay Lab 120 Hour Post-fertilization zebrafish Assay for Eye Malformation (AID 2283636);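 further: binary presence or absence of eye malformation scored by brightfield in 120 hpf larvae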
Summary of the method: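 Dechorionated Tropical 5D zebrafish embryos, one per well from 6 hpf, static exposure to 120 hpf at 28C, 0.64% DMSO. Eye malformation scored present/absent by brightfield; dead embryos not scored.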

[16] = Tanguay_ZF_120hpf_SNOU_legacy: (Legacy) Oregon State University Tanguay Lab 120 Hour Post-fertilization zebrafish Assay for Snout Malformation (AID 2283637)
Summary of the method: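 Dechorionated tropical 5D wild-type zebrafish embryos exposed statically from 6 to 120 hpf at 28C, one per well, in 0.64% DMSO. Snout malformation scored as present/absent by brightfield at 120 hpf; dead embryos not scored.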

[17] = Tanguay_ZF_120hpf_JAW_legacy: (Legacy) Oregon State University Tanguay Lab 120 Hour Post-fertilization zebrafish Assay for Jaw Malformation (AID 2283638);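 on AC50: active means more embryos with jaw malformation than DMSO controls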
Summary of the method: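 Static waterborne exposure of dechorionated wild-type (Tropical 5D) zebrafish from 6 to 120 hpf at 28C, 0.64% DMSO vehicle; 5uM trimethyltin chloride served as positive control. Jaw morphology recorded as binary at 120 hpf.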

[18] = Tanguay_ZF_120hpf_OTIC_legacy: (Legacy) Oregon State University Tanguay Lab 120 Hour Post-fertilization zebrafish Assay for Otic Vesicle Malformation (AID 2283639)
Summary of the method: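 Otic vesicle malformation is read as a yes/no morphology call at 120 hpf. Exposure is static at 28C with 0.64% (vol/vol) DMSO; embryos that die are excluded from non-mortality endpoints.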

[19] = read-out: UDP glucuronosyltransferase (UGT1A6), UGT1A6 (gene 54578); assay: LTEA_HepaRG_UGT1A6: Life Technologies and Expression Analysis (LTEA) Assay for UDP glucuronosyltransferase (UGT1A6) using HepaRG (AID 2283539; active means hit-call score of the fitted dose curve at least 0.9, where 1 is the maximum; inactive means score below 0.9); settings: mRNA level, 48 h; actives raise or lower the signal
Summary of the method: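 Endpoint is UGT1A6 transcript induction or loss in a human liver cell line, quantified by TaqMan qRT-PCR 48 h after dosing. Concentrations ran from 100 uM downward in half-log steps in 0.5% DMSO; activity was fitted in both directions versus vehicle.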

[20] = Tanguay_ZF_120hpf_MORT_legacy: (Legacy) Oregon State University Tanguay Lab 120 Hour Post-fertilization zebrafish Assay for Mortality (AID 2283633);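 on AC50: fitted as increase in binary mortality versus DMSO negative control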
Summary of the method: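 Mortality endpoint from a multiplexed whole-embryo zebrafish screen. Dechorionated wild-type embryos received compound at 6 hpf and remained under static exposure at 28C until 120 hpf, with death noted as a present/absent call.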

Measured: AC50

O=[N+]([O-])c1ccc(O)cc1
not listed: [19] | [20]
inactive: all other assays above

CC(=O)CC(C)(C)O
not listed: [9] | [11] | [15]
inactive: all other assays above

CCOC(=O)CC(O)(CC(=O)OCC)C(=O)OCC
not listed: [7] | [8] | [9] | [10] | [11]
inactive: all other assays above

CCCCCCCC(=O)O
not listed: [20]
inactive: all other assays above

CCCOc1sc(C(=O)N2CCC(c3cc(CN)ccc3F)CC2)c(C)c1Br
active: [5] 43.2 µM | [6] 80.1 µM | [7] 80 µM | [8] 80.4 µM | [9] 31.7 µM | [10] 80.7 µM | [11] 80.1 µM | [12] 72.2 µM
not listed: [4] | [16] | [20]
inactive: all other assays above

CCCCCCCCCCCCN1CCCC1=O
active: [4] 155 µM | [7] 69.8 µM | [8] 67.1 µM | [10] 63.2 µM | [11] 45.3 µM | [13] 47.3 µM | [17] 46.6 µM
not listed: [19] | [20]
inactive: all other assays above

Oc1cc2ccccc2c2ccccc12
inactive: [1] | [2] | [3]
active: [4] 16.6 µM and 16.3 µM | [5] 15.2 µM | [6] 46.1 µM | [7] 14.5 µM | [8] 13.6 µM | [9] 12.2 µM | [10] 11.6 µM | [11] 13.3 µM | [12] 20.4 µM | [13] 38.3 µM | [14] 10.4 µM | [15] 40 µM | [16] 14.3 µM | [17] 9.87 µM | [18] 10.8 µM

N#C[C@@H]1CC(F)(F)CN1C(=O)CNC1CC2CCC(C1)N2c1ncccn1 (some centres undefined)
not listed: [4] | [6] | [8] | [10] | [20]
inactive: all other assays above

CCc1ccc(CCOc2ccc(CC3SC(=O)NC3=O)cc2)nc1 (centres undefined)
active: [1] 12.2 µM
not listed: [20]
inactive: all other assays above

CC(C)(C)c1cc(C(C)(C)C)c(O)c(C(C)(C)C)c1
active: [1] 13.9 µM | [19] 14.5 µM
not listed: [4] | [12] | [18] | [20]
inactive: all other assays above

Nc1cccc2c(N)cccc12
not listed: [19] | [20]
inactive: all other assays above

CN(C)C=O
not listed: [5] | [11] | [15] | [20]
inactive: all other assays above

C=C(C)C(=O)OCCC(F)(F)C(F)(F)C(F)(F)C(F)(F)C(F)(F)C(F)(F)F
not listed: [5] | [11] | [17] | [20]
inactive: all other assays above

c1ccc2cc3c(ccc4ccccc43)cc2c1
active: [1] 4.24 µM | [2] 17.2 µM | [13] 41.6 µM | [14] 12.5 µM | [15] 45.6 µM | [16] 46.5 µM | [17] 49.1 µM | [18] 40.6 µM
not listed: [19] | [20]
inactive: all other assays above

Cc1oc(-c2ccccc2)nc1CCOc1ccc(C[C@H](Nc2ccccc2C(=O)c2ccccc2)C(=O)O)cc1
inactive: [2] | [4] | [13] | [14] | [15] | [16] | [17] | [18]
active: [1] 23.1 µM | [19] 16.8 µM | [3] 28.7 µM | [5] 7.33 µM | [6] 72.3 µM | [7] 10.7 µM | [8] 39.9 µM | [9] 6.19 µM | [10] 56 µM | [11] 15.5 µM | [12] 41.6 µM

CC(C)(C)CC(C)(C)c1ccc(O)c(-n2nc3ccccc3n2)c1
active: [1] 17.4 µM | [7] 38.6 µM
inactive: [19] | [2] | [3] | [4] | [5] | [6] | [7] | [8] | [9] | [10] | [11] | [12] | [13] | [14] | [15] | [16] | [17] | [18]

O=C(O)Cc1cc(I)c(Oc2cc(I)c(O)c(I)c2)c(I)c1
inactive: [2] | [4] | [6] | [13] | [18]
active: [1] 61.5 µM | [19] 62.2 µM | [3] 61.9 µM | [5] 24.1 µM | [7] 46.1 µM | [8] 28.2 µM | [9] 30.9 µM | [10] 30.6 µM | [11] 49.3 µM | [12] 33.1 µM | [20] 8.91 µM | [14] 0.0204 µM | [15] 0.0114 µM | [16] 0.00601 µM | [17] 0.00848 µM
